Source: PubChem
Compounds with a hit are over-represented: about 2.1% of the library has one in this group of screens.
PfM18AAP inh-1: PfM18AAP enzyme inhibition. 290,000 compounds, 1.2% hits. inhibition, % at 7.35 µM. recombinant PfM18AAP, H-Glu-NHMec fluorogenic cleavage;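 active = inhibition above the campaign mean inhibition over all tested compounds plus 3 SD, cut at about 28% in these data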;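 note: 0% = plate median of test compound wells and 100% = 2 mM ZnCl2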
Rin1 Abl inh: blocks binding of human Rin1 to Abl | TR-FRET Rin1/Abl binding, biochemical | inhibition, % at 7.35 µM | 360,000 compounds, 0.4% hits | AID 588664; in the data active = inhibition above about 5%, passing the limit was not always enough
Target sequence (P00519 whole entry, looked up): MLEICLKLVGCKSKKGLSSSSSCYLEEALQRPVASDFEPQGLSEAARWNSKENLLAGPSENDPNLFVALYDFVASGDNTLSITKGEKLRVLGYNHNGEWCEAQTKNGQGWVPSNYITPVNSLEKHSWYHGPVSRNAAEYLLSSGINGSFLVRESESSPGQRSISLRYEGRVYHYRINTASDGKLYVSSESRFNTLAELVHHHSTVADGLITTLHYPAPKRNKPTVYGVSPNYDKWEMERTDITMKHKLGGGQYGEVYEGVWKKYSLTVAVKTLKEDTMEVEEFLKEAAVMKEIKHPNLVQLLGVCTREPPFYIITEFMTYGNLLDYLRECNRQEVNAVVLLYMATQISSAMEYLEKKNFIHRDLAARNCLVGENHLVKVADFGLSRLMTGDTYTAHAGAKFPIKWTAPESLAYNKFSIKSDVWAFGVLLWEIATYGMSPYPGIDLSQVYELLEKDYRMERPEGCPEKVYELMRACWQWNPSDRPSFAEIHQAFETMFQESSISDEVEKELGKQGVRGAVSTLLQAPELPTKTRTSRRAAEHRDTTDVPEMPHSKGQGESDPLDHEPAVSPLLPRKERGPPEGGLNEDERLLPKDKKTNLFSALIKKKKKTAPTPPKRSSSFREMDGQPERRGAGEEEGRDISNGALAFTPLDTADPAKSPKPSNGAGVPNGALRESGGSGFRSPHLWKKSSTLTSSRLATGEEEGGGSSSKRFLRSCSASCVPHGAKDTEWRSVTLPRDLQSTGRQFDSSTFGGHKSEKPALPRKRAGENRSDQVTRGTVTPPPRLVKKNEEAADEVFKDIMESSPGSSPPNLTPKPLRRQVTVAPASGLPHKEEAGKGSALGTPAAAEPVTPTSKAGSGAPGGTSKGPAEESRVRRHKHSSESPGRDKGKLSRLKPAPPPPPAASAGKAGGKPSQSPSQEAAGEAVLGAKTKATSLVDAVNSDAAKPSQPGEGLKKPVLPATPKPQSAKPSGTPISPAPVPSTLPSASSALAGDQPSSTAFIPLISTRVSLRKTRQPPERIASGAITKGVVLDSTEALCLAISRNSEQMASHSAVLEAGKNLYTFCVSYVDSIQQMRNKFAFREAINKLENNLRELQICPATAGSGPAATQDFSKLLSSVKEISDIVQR
Target sequence (Q13671 whole entry, looked up): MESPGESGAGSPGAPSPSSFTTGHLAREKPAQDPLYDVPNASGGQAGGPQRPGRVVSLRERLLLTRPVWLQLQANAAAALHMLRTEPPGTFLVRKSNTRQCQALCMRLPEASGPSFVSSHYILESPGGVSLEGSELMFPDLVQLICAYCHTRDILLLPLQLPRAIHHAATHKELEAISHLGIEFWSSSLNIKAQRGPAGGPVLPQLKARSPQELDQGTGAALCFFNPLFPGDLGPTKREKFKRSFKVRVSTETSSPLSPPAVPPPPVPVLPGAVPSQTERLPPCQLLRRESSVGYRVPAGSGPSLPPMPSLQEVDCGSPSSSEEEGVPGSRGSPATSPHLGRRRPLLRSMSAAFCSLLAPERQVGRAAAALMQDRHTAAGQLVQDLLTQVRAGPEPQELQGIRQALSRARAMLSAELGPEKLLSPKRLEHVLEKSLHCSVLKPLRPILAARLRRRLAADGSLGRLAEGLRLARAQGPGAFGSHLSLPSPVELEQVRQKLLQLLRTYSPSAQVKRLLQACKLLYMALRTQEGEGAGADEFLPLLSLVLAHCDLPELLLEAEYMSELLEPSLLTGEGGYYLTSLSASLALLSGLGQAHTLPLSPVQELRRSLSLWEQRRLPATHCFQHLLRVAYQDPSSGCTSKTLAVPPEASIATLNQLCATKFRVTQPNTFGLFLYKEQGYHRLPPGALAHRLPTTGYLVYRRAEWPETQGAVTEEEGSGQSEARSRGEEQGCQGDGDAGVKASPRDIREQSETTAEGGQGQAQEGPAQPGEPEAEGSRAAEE
Calb FLC: C. albicans growth modulation with fluconazole. C. albicans CaCi-2 (fluconazole-resistant clinical isolate) + fluconazole, Alamar Blue growth, 48 h. growth inhibition, % (concentration not given with the values). 300,000 compounds, 0.57% hits;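 active = growth inhibition above about 58% in most replicates, limit read from the data, passing the limit was not always enough; inconclusive = exactly half the replicates above a set limit; inactive = most replicates below a set limit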;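 note: all wells also contain fluconazole at 8 µg/ml as a sub-toxic cotreatment; 0% = median of DMSO wells and 100% = median of geldanamycin control wells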
CTSL1 counter-1: blocks F. hepatica cathepsin L1 in PFM18AAP counter-screen | AID 1906 | recombinant F. hepatica cathepsin L1, Z-Leu-Arg-MCA fluorescence | inhibition, % at 5.96 µM | 300,000 compounds, 0.49% hits;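 active = inhibition above the mean of all tested compounds plus 3 SD, set per screening campaign, cut at about 17% in these data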;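 note: 0% = plate median of test compound wells and 100% = 1 µM Z-Phe-Ala-diazomethylketone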
PfM18AAP inh-2: PfM18AAP inhibition, confirmation; shares compounds with PfM18AAP inh-1; recombinant PfM18AAP, H-Glu-NHMec fluorogenic cleavage; inhibition, % at 7.35 µM; 2,400 compounds, 28% hits; AID 2170;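 active = mean inhibition over replicate wells above the hit cutoff set for the earlier primary screen, cut at about 29% in these data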;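 note: 0% = median of test compound wells and 100% = 2 mM ZnCl2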
CTSL1 counter-2: Cathepsin L (human) inhibition, confirmation; shares compounds with PfM18AAP inh-1; purified cathepsin L1, Z-Leu-Arg-MCA fluorescence; inhibition, % at 5.96 µM; 2,400 tested, under 10 active;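 active = average inhibition across replicates above the hit cutoff set in the earlier primary screen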;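 note: 0% = median of test compound wells and 100% = Z-Phe-Ala-diazomethylketone 1 µM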
Rin1-Abl confirm: confirmation of inhibitors of human Rin1-Abl interaction | shares compounds with Rin1 Abl inh | inhibition, % at 7.35 µM | TR-FRET Rin1-Abl binding, purified proteins | 1,300 compounds, 49% hits
GFP quencher: counter-screen for Rin1-Abl inhibitors: GFP fluorescence quenchers. shares compounds with Rin1 Abl inh. inhibitors/quenchers counterscreen. inhibition, % at 6.75 µM. 1,300 compounds, 8.5% hits. AID 602125;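 note: ABL1-eGFP fusion protein alone without its partner RIN1-SBP; 0% = protein with vehicle and 100% = wells lacking protein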
GFP quench DR: counter-screen for Rin1-Abl inhibitors: GFP quenchers, dose response | shares compounds with Rin1 Abl inh | GFP fluorescence interference/quenching counterscreen | IC50, µM | 230 tested, under 10 active | AID 602182; call rule not given here;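 note: ABL1-eGFP fusion protein alone without its RIN1 binding partner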
* marks the source's active call; other numbers are inactive results; ? = inconclusive; / = not tested or not shown. Cut-off read from the data, not from the text of the source, unless noted: active = inhibition above about 6.5%; inactive = the rest.

SMILES	PfM18AAP inh-1	Rin1 Abl inh	Calb FLC	CTSL1 counter-1	PfM18AAP inh-2	CTSL1 counter-2	Rin1-Abl confirm	GFP quencher	others
O=C(N/N=C/c1ccc(O)c(O)c1)N/N=C/c1ccc(O)c(O)c1	79.7*	49.1*	-2.2	/	64.0*	-5.0	62.6*	11.7*
Cn1c(=O)c2[nH]c(-c3ccccc3)nc2n(C)c1=O	1.5	/	/	/	/	/	/	/
O=C(Nn1cnnc1)c1ccncc1	13.1	1.6	-8.5	-0.2	/	/	/	/
Cc1c2cc(O)c(=O)cc-2oc2cc(O)c(O)cc12	29.3*	65.0*	-7.5	-14.8	42.0*	-0.9	88.0*	-16.3
COc1cc(OC)c(-c2c3cc(O)c(=O)cc-3oc3cc(O)c(O)cc23)cc1OC	44.2*	62.3*	/	0.7	26.5	-0.6	72.6*	-123.7	GFP quench DR=>67.5
COC(=O)C1CCN(C(=O)COC(=O)CCc2nc3ccccc3c(=O)[nH]2)CC1	2.5	-0.5	-1.2	-0.5	/	/	/	/
Cc1ccc(S(=O)(=O)N/N=C\c2cc3c(cc2Br)OCO3)cc1	12.0	-5.1	3.9	-0.6	/	/	/	/
[O-]/C(=C(\C(=S)Nc1cccc2ccccc12)[n+]1ccccc1)c1ccc(Cl)s1	7.4	-3.1	10.0	1.1	/	/	/	/
CSc1ncccc1C(=O)Nc1nnc(C2CC2)s1	-10.0	-2.8	44.9	0.8	/	/	/	/
O=C(/C=C/c1ccc(O)c(O)c1)OC1C(O)CC(OC(=O)/C=C/c2ccc(O)c(O)c2)(C(=O)O)CC1O (centres undefined)	76.5*	23.2*	-6.1	2.1	64.3*	5.9	30.9*	2.1	GFP quench DR=>67.6
Cc1ccc(CNC(=O)COc2ccccc2-c2ccccc2)cc1	-9.2	0.2	-7.7	-0.3	/	/	/	/
COc1nc(Nc2cccc(F)c2)nc(OC)n1	4.7	2.6	2.9	-3.4	/	/	/	/
Cc1c(C(=O)OCC[N+]2(C)CCCCC2)oc2ccccc12	1.6	1.7	-2.7	-4.5	/	/	/	/
NS(=O)(=O)c1ccc(NC(=S)NC2CC2)cc1	32.3*	3.3	26.3	1.5	-1.8	-1.5	/	/
N#C/C(=C\c1cc(O)c(O)c(O)c1)C(N)=O	60.5*	48.9*	10.8	3.1	26.5	1.0	48.9*	20.5*
Cc1cc(C(=O)N/N=C/c2ccc(O)c(O)c2O)c(C)n1-c1ccccc1	48.6*	20.1*	5.9	/	17.8	-3.1	10.8*	7.8*
O=c1cc(-c2ccc(O)c(O)c2)oc2c(C3O[C@H](CO)[C@@H](O)[C@H](O)[C@H]3O)c(O)cc(O)c12 (some centres undefined)	67.7*	22.4*	-10.8	-3.2	44.7*	-1.5	37.0*	14.0*
COc1cccc(/C=N/NC(=O)C(=O)N/N=C/c2cccc(OC)c2O)c1O	-11.9	4.6	/	/	/	/	/	/
CC1CC(C)(C)CC2(C1)NC(=S)N(c1ccccc1)N2 (centres undefined)	36.1*	1.6	5.0	-3.2	-48.2	-13.9	/	/
Oc1ccc(C2=Nn3c(nnc3-c3ccco3)SC2)cc1O	74.6*	5.9*	-0.3	-0.3	59.5*	-1.4	3.9	16.9*
O=C(NC(=O)c1ccccc1)OCC1CCCN2CCCCC12 (centres undefined)	-9.0	-1.6	-0.6	-1.9	/	/	/	/
CCOC(=O)/C(=C\C=C1/Sc2ccccc2N1CC)C(C)=O	45.0*	-37.3	3.9	6.6	-19.6	8.4	/	/
CCn1c(NC)cc(=O)n(C)c1=O	3.9	-2.8	2.0	-2.8	/	/	/	/
CCN=c1scc(C)n1/N=C/c1ccc(O)c(O)c1O	46.0*	19.6*	88.2*	1.2	23.8	8.1	16.0*	11.9*
Cc1c(C(=O)N2CCCCC2)oc2ccccc12	/	2.8	/	/	/	/	/	/
SMILES	PfM18AAP inh-1	Rin1 Abl inh	Calb FLC	CTSL1 counter-1	PfM18AAP inh-2	CTSL1 counter-2	Rin1-Abl confirm	GFP quencher	others
CC(=O)Oc1ccc2c(=O)c(Oc3ccccc3)coc2c1OC(C)=O	32.7*	5.5*	-2.4	-3.1	2.5	-0.4	1.5	4.1
O=c1cc2c(=O)oc3cc(O)c(O)oc3c2c(O)c1O	59.3*	56.2*	-2.5	/	30.7*	-3.9	50.8*	34.3*
O=c1cc(-c2ccc(O)c(O)c2)oc2cc(O)c(C3OC(CO)C(O)C(O)C3O)c(O)c12 (centres undefined)	68.4*	27.2*	-8.0	4.0	33.9*	1.6	33.4*	8.9*
Oc1ccc(/C=N/Nc2ccc(Cl)nn2)c(O)c1O	65.1*	28.9*	?	-4.7	49.0*	-0.8	27.0*	17.4*
COc1ccccc1NS(=O)(=O)c1cc(NC(=O)CNC(=O)c2ccc(C)s2)ccc1Cl	-2.1	2.3	-2.2	-2.5	/	/	/	/
COCCN=c1scc(-c2cccs2)n1/N=C/c1ccc(O)c(O)c1O	41.8*	13.0*	20.0	5.7	12.5	4.5	10.8*	10.4*
O=C(C=Cc1ccccc1)c1ccc([N+](=O)[O-])cc1	/	2.1	/	/	/	/	/	/
Cc1nnc(N/N=C/c2ccc(Br)cc2)n1N	48.0*	6.7*	-3.7	1.2	-36.8	-5.5	-4.3	-1.6
O=S(=O)(Nc1nc2ccccc2s1)c1ccc(Cl)nc1	10.7	0.8	19.4	0.0	/	/	/	/
NNc1ccc(S(=O)(=O)N2CCCCC2)cn1	33.3*	-2.1	-8.6	1.0	31.2*	0.6	/	/
N#CCCCn1c(=O)oc2ccccc21	-1.6	-2.8	-4.3	-3.6	/	/	/	/
Cc1nc2c(C)cccn2c1C(=O)N/N=C/c1ccccc1[N+](=O)[O-]	39.8*	-0.3	8.5	1.0	-40.7	-3.4	/	/
O=C(Nc1ccncc1)Nc1cc(Cl)ccc1Cl	0.3	6.5	42.8	/	/	/	/	/
CCCC[n+]1c2ccccc2cc2ccccc21	37.6*	0.6	93.1*	-3.8	15.8	-1.6	/	/
Cc1cccc2c(C(=O)n3cccn3)cc(-c3ccccc3Cl)nc12	-3.1	-3.6	12.7	-0.3	/	/	/	/
O=c1cc(-c2ccc(O)cc2)oc2c(O)c(O)c(O)c(O)c12	51.6*	36.9*	/	-1.3	17.7	1.6	48.2*	21.6*
COc1ccccc1CC(=O)Nc1ccc(S(=O)(=O)N2CC(C)CC(C)C2)cc1 (centres undefined)	/	0.5	/	/	/	/	/	/
CCN(CC)Cc1c(C(=O)N/N=C/c2ccccn2)nnn1-c1nonc1N	5.1	-2.8	-3.0	-2.8	/	/	/	/
Cc1nc(N/N=C/c2ccc(O)cc2O)cc(N2CCOCC2)n1	49.0*	36.0*	8.4	-1.3	33.5*	0.7	44.5*	-2.0	GFP quench DR=>67.5
CCOC(=O)c1ccc(-n2c(N)c(C(=O)NCc3ccco3)sc2=S)cc1	9.9	1.0	9.9	1.1	/	/	/	/
